{"source": "PubChem BioAssay AID1878", "about": "(Sanford-Burnham Center for Chemical Genomics, 2009)", "note": "Screen size: about 1,000 compounds; about 200 (20%) were called active. No stated cut-off is given here; in the data, active means inhibition above about 55%; inactive means the rest. The list is a sample of the results. Potency and affinity values are given separately."}
{"target": "Dual specificity protein phosphatase 3 (Homo sapiens) (UniProt P51452)", "sequence (P51452 whole entry, looked up)": "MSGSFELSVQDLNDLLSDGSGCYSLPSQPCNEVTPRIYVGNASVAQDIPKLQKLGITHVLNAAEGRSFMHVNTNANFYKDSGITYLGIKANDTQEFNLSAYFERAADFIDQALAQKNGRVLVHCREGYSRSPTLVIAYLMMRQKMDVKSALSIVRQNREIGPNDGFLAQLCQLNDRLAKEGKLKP", "assay": "VHR1 phosphatase inhibitors, biochemical (AID 1878)", "details": "recombinant VHR phosphatase, fluorogenic substrate; at 13.3 µM; active compounds read high"}
{"smiles": "CN1CCN(CCNC(=O)Cn2c(=O)c3cccn3c3ccc(F)cc32)CC1", "inhibition": "-1% (inactive)"}
{"smiles": "CC1=CC(=O)c2c(O)ccc(O)c2C1=O", "inhibition": "65.2% (active)"}
{"smiles": "COc1ccccc1NS(=O)(=O)c1ccc2oc(SC)nc2c1", "inhibition": "-3.1% (inactive)"}
{"smiles": "O=C(O)CCCCC1CCSS1", "note": "(stereo unspecified)", "inhibition": "97.7% (active)"}
{"smiles": "Cc1ccccc1NC(=O)CN1C(=O)N/C(=C\\c2ccccc2OCc2ccc(C(=O)O)cc2)C1=O", "inhibition": "84.1% (active)"}
{"smiles": "O=C(O)CC1OCC=C2CN3CCC45c6ccccc6NC4C1C2CC35", "note": "(stereo unspecified)", "inhibition": "-2.6% (inactive)"}
{"smiles": "COc1ccc(C(=O)N2CCCCCCC2)cc1OC1CCN(C(C)C)CC1", "inhibition": "-3.1% (inactive)"}
{"smiles": "CCn1cc(C(=O)N2CCCC(N3CCN(c4cccc(C(F)(F)F)c4)CC3)C2)cn1", "note": "(stereo unspecified)", "inhibition": "-9% (inactive)"}
{"smiles": "O=C(Nc1cccc(O)c1)C1CC(c2cccc(Br)c2)=NO1", "note": "(stereo unspecified)", "inhibition": "6.5% (inactive)"}
{"smiles": "CCOc1ccc(C(=O)OCC(=O)NCc2ccco2)cc1OCC", "inhibition": "3.1% (inactive)"}
{"smiles": "Cc1cc2c(cc3c(=O)n(CC(=O)NCCCN4CC(C)CC(C)C4)ncn32)s1", "note": "(stereo unspecified)", "inhibition": "-3.8% (inactive)"}
{"smiles": "CCOC(=O)c1ccc(S(=O)(=O)Nc2ccc(N3CCOCC3)cc2)cc1", "inhibition": "-9% (inactive)"}
{"smiles": "COc1cc(CN2CCN(CC3CC3)CC2CCO)cc(OC)c1", "note": "(stereo unspecified)", "inhibition": "-3.6% (inactive)"}
{"smiles": "CSc1sccc1/C=C(/C#N)C(=O)c1ccco1", "inhibition": "28.9% (inactive)"}
{"smiles": "CCOc1ccc(C(=O)N2CCN(CCc3ccccc3)CC2)cc1OCC", "inhibition": "1.8% (inactive)"}
{"smiles": "Cc1cc(C)cc(N2CC(O)=C(c3nc4ccccc4c(=O)[nH]3)C2=N)c1", "inhibition": "60.5% (active)"}
{"smiles": "CN(C)C(CNC1CC(C)(C)NC(C)(C)C1)c1cccc(F)c1", "note": "(stereo unspecified)", "inhibition": "12.5% (inactive)"}
{"smiles": "CC(C)Oc1ccc(C(=O)Nc2ccc(S(=O)(=O)N3CCN(C)CC3)cc2)cc1", "inhibition": "-10.6% (inactive)"}
{"smiles": "COc1ccc(N(C)S(=O)(=O)c2ccc3c(c2)NC(=O)CC(=O)N3)c(OC)c1", "inhibition": "7.8% (inactive)"}
{"smiles": "CCC(=O)N1CCN(c2ccc(NC(=O)c3ccc(N4CCOCC4)c([N+](=O)[O-])c3)cc2)CC1", "inhibition": "-6.9% (inactive)"}
{"smiles": "COc1ccccc1C(=O)NNC(=O)CCN1C(=O)/C(=C\\c2ccccc2)SC1=S", "inhibition": "38.1% (inactive)"}
{"smiles": "CCCOc1ccc(-c2c(C(=O)N/N=C/c3cccnc3)nnn2-c2nonc2N)cc1", "inhibition": "96.5% (active)"}
{"smiles": "Nc1c(C(=O)NC2CC2)sc2nc3c(c(-c4ccco4)c12)CC/C3=C/c1ccco1", "inhibition": "11.4% (inactive)"}
{"smiles": "CN(C)c1ccc(C(=S)N2CCN(Cc3ccccc3)CC2)cc1", "inhibition": "56.8% (active)"}
{"smiles": "CC(=O)Nc1nc(C)c(-c2nc3ccc([N+](=O)[O-])cc3[nH]2)s1", "inhibition": "1% (inactive)"}
{"smiles": "CN1CCC(N(C)S(=O)(=O)c2ccc(Cl)cc2)CC1", "inhibition": "-9.6% (inactive)"}
{"smiles": "CCOc1ccccc1CN1CCC(n2nccc2NC(=O)C2CCCC2)CC1", "inhibition": "-19.2% (inactive)"}
{"smiles": "CCOc1ccc(C(=O)Nc2cc3c(cc2N2CCCC2)n(CC)c(=O)n3CC)cc1OCC", "inhibition": "-0.2% (inactive)"}
{"smiles": "Brc1ccc(C2=Nc3ccccc3C(c3ccncc3)=NN2)cc1", "inhibition": "82.1% (active)"}
{"smiles": "CCCCCc1nnc(NC(=O)Cc2ccc([N+](=O)[O-])cc2)s1", "inhibition": "4.4% (inactive)"}
{"smiles": "Cc1ccc(N2CCN(c3ncccc3[N+](=O)[O-])CC2)c(C)c1", "inhibition": "8.1% (inactive)"}
{"smiles": "CC#CC#Cc1cccc(=O)o1", "inhibition": "42.9% (inactive)"}
{"smiles": "CCOC(=O)c1ccc(NCCc2ccc(OC)c(OC)c2)c(N)c1", "inhibition": "33% (inactive)"}
{"smiles": "O=C(Nc1ccc2oc(-c3cccnc3)nc2c1)c1ccc2c(c1)OCCO2", "inhibition": "62.5% (active)"}
{"smiles": "CCC(C)(C)NC(=O)CN(C(=O)CCC(=O)Nc1nccs1)c1ccc2c(c1)OCCO2", "inhibition": "1.8% (inactive)"}
{"smiles": "O=c1c2c(-c3cccc([N+](=O)[O-])c3)ccnc2[nH]n1-c1ccccc1", "inhibition": "74.2% (active)"}
{"smiles": "COc1ccc(Nc2ccc([N+](=O)[O-])cn2)cc1", "inhibition": "-0.2% (inactive)"}
{"smiles": "CN(C)c1ccc(N2C(=NC(=O)C3CCCO3)SC3CS(=O)(=O)CC32)cc1", "note": "(stereo unspecified)", "inhibition": "10.7% (inactive)"}
{"smiles": "CCCCN(CCCNC(=O)c1ccc(CS(=O)(=O)c2c(Cl)cccc2Cl)o1)Cc1ccccc1", "inhibition": "-4.4% (inactive)"}
{"smiles": "CCn1c2ccccc2c2n[nH]c(=S)nc21", "inhibition": "-2.6% (inactive)"}
{"smiles": "COc1cc(C(C)=O)ccc1OCC(O)CN1CCN(c2ccc(F)cc2)CC1", "note": "(stereo unspecified)", "inhibition": "-0.4% (inactive)"}
{"smiles": "CC1CC(C)CN(CCCNC(=O)c2ccc(CNS(=O)(=O)c3ccc(F)cc3)cc2)C1", "note": "(stereo unspecified)", "inhibition": "2.4% (inactive)"}
{"smiles": "COc1cc(CNc2ccc(N3CCN(C(C)=O)CC3)cc2)ccc1OCc1ccc(F)cc1", "inhibition": "-8.4% (inactive)"}
{"smiles": "CC1CCCCN1CCCNC(=O)CN1C(=O)c2cccnc2Oc2ccc(Cl)cc21", "note": "(stereo unspecified)", "inhibition": "-4.5% (inactive)"}
{"smiles": "Nc1nonc1-c1nc2ccccc2n1CC(=O)N/N=C/c1ccc(-c2cccc(C(=O)O)c2)o1", "inhibition": "73.2% (active)"}
{"smiles": "COc1cc(/C=N/NC(=O)c2ccc3c(c2)OCO3)ccc1O", "inhibition": "-2% (inactive)"}
{"smiles": "CCC1CCCCN1CCCNC(=O)c1cn(C)c2ccc(S(=O)(=O)N3CCOCC3)cc2c1=O", "note": "(stereo unspecified)", "inhibition": "-9.8% (inactive)"}
{"smiles": "CCN(CC)CCNC(=O)Cn1cnc2sc(C)c(S(=O)(=O)N3CC(C)CC(C)C3)c2c1=O", "note": "(stereo unspecified)", "inhibition": "-8.4% (inactive)"}
{"smiles": "CCOc1ccc(C2NC(=O)c3ccccc3O2)cc1OC", "note": "(stereo unspecified)", "inhibition": "-17.6% (inactive)"}
{"smiles": "CC(C)Cn1c(C23CC4CC(CC(C4)C2)C3)n[nH]c1=S", "inhibition": "10% (inactive)"}
{"smiles": "COc1cc(OC)cc(C(=O)NN(CCC#N)C2=NS(=O)(=O)c3ccccc32)c1", "inhibition": "15.9% (inactive)"}
{"smiles": "COc1ccc(CCC(=O)NCCc2cnc[nH]2)cc1", "inhibition": "-0.5% (inactive)"}
{"smiles": "CCCNC(=O)CN1C(=O)COc2ccc(S(=O)(=O)N3CC(C)CC(C)C3)cc21", "note": "(stereo unspecified)", "inhibition": "5% (inactive)"}
{"smiles": "Cn1nnc2cc(C(=O)Nc3ccccc3F)ccc21", "inhibition": "-4.2% (inactive)"}
{"smiles": "COCCCNC(=O)Cn1cc(/C=C(\\C#N)C(=O)NC2CC2)c2ccccc21", "inhibition": "-8.8% (inactive)"}
{"smiles": "CCc1ccc(-c2cc(C(=O)NN3CCOCC3)c3ccccc3n2)s1", "inhibition": "-11.9% (inactive)"}
{"smiles": "O=C(c1cccc([N+](=O)[O-])c1)c1ccc2c(c1)C(=O)N(c1c[nH]c(=O)[nH]c1=O)C2=O", "inhibition": "-0.9% (inactive)"}
{"smiles": "CCCCN(CCCC)CCNC(=O)CN1C(=O)COc2ccc(S(=O)(=O)N3CCOCC3)cc21", "inhibition": "-18% (inactive)"}
{"smiles": "O=C(O)c1ccc(Nc2nc(-c3ccc([N+](=O)[O-])cc3)nc3ccccc23)cc1", "inhibition": "97.6% (active)"}
{"smiles": "CC1CCCN(CCCNC(=O)C2CCN(S(=O)(=O)N3CCC4(CC3)OCCO4)CC2)C1", "note": "(stereo unspecified)", "inhibition": "2.1% (inactive)"}
{"smiles": "C/C(=N\\NC(=O)c1nnn(-c2nonc2N)c1C)c1ccc(OCc2ccccc2)cc1", "inhibition": "8.6% (inactive)"}
{"smiles": "CCC1CCCCN1CCCNC(=O)C1CC(=O)N(CCc2ccccc2)C1", "note": "(stereo unspecified)", "inhibition": "20.9% (inactive)"}
{"smiles": "CC1CC(C)CN(CCCNC(=O)CCC(=O)N2CC(C)Oc3ccccc32)C1", "note": "(stereo unspecified)", "inhibition": "-2.6% (inactive)"}
{"smiles": "COc1cc(/C=C(\\C#N)C(=O)Nc2ccc(C(=O)O)cc2)ccc1OC(=O)c1cccc(F)c1", "inhibition": "67.8% (active)"}
{"smiles": "COc1ccc(S(=O)(=O)N2CCCOC2CNC(=O)C(=O)NC2CCCC2)cc1", "note": "(stereo unspecified)", "inhibition": "-10.2% (inactive)"}
{"smiles": "CC(=O)Nc1cccc(C(=O)NC(C)c2ccc(-n3ccnc3)cc2)c1", "note": "(stereo unspecified)", "inhibition": "1.8% (inactive)"}
{"smiles": "O=C(CSc1ccc2ccccc2n1)Nc1nsc(-c2ccc(Cl)cc2)n1", "inhibition": "80% (active)"}
{"smiles": "COc1ccccc1N(CC(O)CN1CCC(C)CC1)S(=O)(=O)c1ccccc1", "note": "(stereo unspecified)", "inhibition": "-7.2% (inactive)"}
{"smiles": "O=C(NCCc1ccc(Cl)cc1)c1ccc2nccnc2c1", "inhibition": "6.7% (inactive)"}
{"smiles": "CCOC(=O)C1=C(N)Oc2ccc3ccccc3c2C1c1ccc(O)c(OC)c1", "note": "(stereo unspecified)", "inhibition": "-1.4% (inactive)"}
{"smiles": "CCOc1cc(/C=C(\\C#N)C(=O)Nc2cccc(C(=O)O)c2)ccc1OCc1ccccc1Cl", "inhibition": "94.8% (active)"}
{"smiles": "CSCC(C)N1CCC(N2CCC(C(=O)NCc3ccccn3)CC2)CC1", "note": "(stereo unspecified)", "inhibition": "-9.9% (inactive)"}
{"smiles": "O=S(=O)(Nc1ccc2ccccc2n1)c1ccccc1Cl", "inhibition": "3.5% (inactive)"}
{"smiles": "Cc1cccc(C(=O)NCCCn2ccnc2)c1C", "inhibition": "-6.9% (inactive)"}
{"smiles": "CCc1nn(CC(=O)NCCCN(C)C2CCCCC2)c(=O)c2cc3occc3n12", "inhibition": "7.4% (inactive)"}
{"smiles": "CC(=O)c1ccc(NC(=O)CCn2c(=S)oc3ccccc32)cc1", "inhibition": "40.7% (inactive)"}
{"smiles": "CC1CCN(S(=O)(=O)c2ccc3c(c2)N(CC(=O)NCCCN2C(C)CCCC2C)C(=O)CO3)CC1", "note": "(stereo unspecified)", "inhibition": "-11.5% (inactive)"}
{"smiles": "CCOC(=O)c1sc(=NC(=O)c2c(F)cccc2F)n(C)c1C", "inhibition": "26.7% (inactive)"}
{"smiles": "COc1ccc(-c2nnc(Nc3nc4c(OC)cccc4s3)o2)cc1", "inhibition": "95.5% (active)"}
{"smiles": "Cc1ccc(CNCc2ccco2)cc1", "inhibition": "-2.3% (inactive)"}
{"smiles": "CCc1ccccc1NC(=O)C1CCCN1S(=O)(=O)c1ccc(-c2ccc(=O)[nH]n2)s1", "note": "(stereo unspecified)", "inhibition": "-1.8% (inactive)"}
{"smiles": "COc1cccc(NC(=O)CN(C)S(=O)(=O)c2ccc3[nH]c(=O)oc3c2)c1", "inhibition": "9% (inactive)"}
{"smiles": "O=C(Cn1c2ccccc2c2nc3n(c(=O)c21)CCS3)N1CCCC1", "inhibition": "-3.8% (inactive)"}
{"smiles": "c1ccc(-c2cc(-c3ccccc3)[n+](-c3ccccc3)c(-c3ccccc3)c2)cc1", "inhibition": "-14.8% (inactive)"}
{"smiles": "O=C(CCNC(=O)N1CC(=O)Nc2ccccc21)Nc1cccc(Cl)c1", "inhibition": "2% (inactive)"}
{"smiles": "Cc1cc(C)c(S(=O)(=O)Nc2ccc(N(C)C)cc2)c(C)c1-n1cnnn1", "inhibition": "-1.2% (inactive)"}
{"smiles": "O=C(CSc1nc(-c2ccc(F)cc2)nc2c1Cc1ccccc1O2)Nc1cccc(C(=O)O)c1", "inhibition": "96.6% (active)"}
{"smiles": "Cc1nc(C)c(C(=O)Nc2cccc(C)c2C)s1", "inhibition": "32.5% (inactive)"}
{"smiles": "COc1ccc(C(=O)N(C)CCCC2CCCC2)cc1OC1CCN(C(C)C)CC1", "inhibition": "-11.7% (inactive)"}
{"smiles": "CCn1c(SCC(=O)N2CCOCC2)nc2c(c1=O)SC(C)C2", "note": "(stereo unspecified)", "inhibition": "-2.5% (inactive)"}
{"smiles": "Cc1ccc2nc(/C(C#N)=C/c3ccc(-c4cccc([N+](=O)[O-])c4)o3)[nH]c2c1", "inhibition": "96.4% (active)"}
